Data from the supplement of paper PMC10981050.
Where a name gives a salt, the structure may show the parent alone.

Each compound was assayed on MOLM14 (assay: cell viability relative to vehicle control; higher = less cytotoxic). Settings: 10 µM; SRSF2 genotype: SRSF2 P95H/wt.
Procedure, shortened: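 Screening covered the Selleck bioactive, kinase and epigenetic probe libraries, less identity-inconsistent compounds, on CRISPR-edited mutant clones and isogenic wild-type clones of four leukaemia lines. Cells, at 2000 per well in 50 µL medium, received a single 10 µM acoustically dispensed dose. After 48 h the supernatant was removed and CellTiter-Glo luminescence was read. Viability was analysed in Genedata Screener as percent of the on-plate vehicle control.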

| Structure (SMILES) | cell viability [%] |
| --- | --- |
| COc1ccc2cc3[n+](cc2c1OC)CCc1cc2c(cc1-3)OCO2 [Berberine Sulfate] | 71 |
| CO/N=C(\C(=O)N[C@@H]1C(=O)N2C(C(=O)[O-])=C(C[n+]3ccn4ncccc43)CS[C@H]12)c1nsc(N)n1 [Cefozopran hydrochloride] | 99.4 |
| O=C1NC(=O)/C(=C/c2cccc(C(F)(F)F)c2)S1 | 97.4 |
| CC(C)NCC(O)c1ccc(O)c(O)c1 (stereo not drawn) [Isoprenaline hydrochloride] | 89.7 |
| CC(C)C(C)C(O)C(O)C(C)C1CCC2C3COC(=O)C4CC(O)C(O)CC4(C)C3CCC12C (stereo not drawn) [Brassinolide] | 95.8 |
| O=c1c(-c2ccc(O)cc2)coc2cc(O[C@@H]3O[C@H](CO)[C@@H](O)[C@H](O)[C@H]3O)cc(O)c12 [Genistin (Genistoside)] | 89 |
| C[C@H]1[C@@H](O)O[C@@H]2O[C@@]3(C)CC[C@H]4[C@H](C)CC[C@@H]1[C@@]24OO3 [Dihydroartemisinin (DHA)] | 22.1 |
| Nc1ncnc2c1ncn2C(C=O)OC(C=O)CO (stereo not drawn) [Adenosine Dialdehyde (ADOX)] | 25.3 |
| COc1nc2ccc(Br)cc2cc1[C@@H](c1ccccc1)[C@@](O)(CCN(C)C)c1cccc2ccccc12 [Bedaquiline] | 51.8 |
| CO[C@@H]1[C@@H](OC)[C@H](C)[C@@](O)(CC(=O)O)O[C@H]1[C@H](C)[C@H]1O[C@@]2(CC[C@@](C)([C@H]3CC[C@@](C)([C@@H]4O[C@@H]([C@H]5O[C@](C)(O)[C@H](C)C[C@@H]5C)C[C@@H]4O[C@@H]4C[C@H](OC)[C@@H](OC)[C@H](C)O4)O3)O2)C[C@H](O)[C@H]1C [Maduramycin Ammonium] | 25.6 |
| CCn1c(=O)c(-c2ccc(-c3cncs3)cc2Cl)cc2cnc(Nc3ccc(N4CCN(C)CC4)cc3)nc21 | 46.6 |
| O=P(O)(O)Oc1cccc2ccccc12 [1-Naphthyl phosphate potassium salt] | 91.7 |
| O=c1c(O)c(-c2ccc(O)cc2)oc2cc(O)cc(O)c12 [Kaempferol] | 57.4 |
| CCC(=O)O[C@]1(C(=O)SCF)[C@H](C)C[C@H]2[C@@H]3C[C@H](F)C4=CC(=O)C=C[C@]4(C)[C@@]3(F)[C@@H](O)C[C@@]21C [Fluticasone propionate (Flonase, Veramyst)] | 85.3 |
| Nc1nc(NC2CC2)cc(-c2cccc(Cl)c2Cl)n1 | 34.5 |
| CC(C)CCCC(C)C1CCC2C3=CC=C4CC(O)CCC4(C)C3CCC21C (stereo not drawn) [7-Dehydrocholesterol] | 86.6 |
| O=C1C(c2[nH]c3ccccc3c2O)=Nc2ccccc21 [Indigo] | 93 |
| CN(CCNc1ccnc2cc(Cl)ccc12)CCNc1ccnc2cc(Cl)ccc12 | 0.51 |
| COc1ccc2cc(CCC(C)=O)ccc2c1 [Nabumetone] | 104 |
| COc1cc(C=O)ccc1O [Vanillin] | 103 |
| CCC(=O)OCC(=O)[C@@]1(OC(=O)CC)[C@@H](C)C[C@H]2[C@@H]3CCC4=CC(=O)C=C[C@]4(C)[C@@]3(F)[C@@H](O)C[C@@]21C [Betamethasone Dipropionate (Diprolene)] | 94.5 |
| Cn1nc(C(C)(C)C)cc1C(=O)N[C@@H](Cc1cccc(Cl)c1)C(=O)NCC#N [Cathepsin Inhibitor 1] | 92.4 |
| CCOC(=O)C1=C(C)NC(C)=C(C(=O)OC)C1c1cccc(Cl)c1Cl (stereo not drawn) [Felodipine (Plendil)] | 78.4 |
| CC(C)=CCCC(C)(OC1OC(COC2OCC(O)C(O)C2O)C(O)C(O)C1O)C1CCC2(C)C1C(O)CC1C3(C)CCC(OC4OC(CO)C(O)C(O)C4O)C(C)(C)C3CCC12C (stereo not drawn) [Gynostemma Extract] | 101 |
| CCNC(=O)[C@@H]1CCCN1C(=O)[C@H](CCCN=C(N)N)NC(=O)[C@H](CC(C)C)NC(=O)[C@@H](CC(C)C)NC(=O)[C@H](Cc1ccc(O)cc1)NC(=O)[C@H](CO)NC(=O)[C@H](Cc1c[nH]c2ccccc12)NC(=O)[C@H](Cc1cnc[nH]1)NC(=O)[C@@H]1CCC(=O)N1 [S3718 Leuprolide Acetate.cdx] | 103 |
| Nc1ncnc2c1ncn2C1OC(COP(=O)(O)OP(=O)(O)O)C(O)C1O (stereo not drawn) | 101 |
| O=CO [Formate] | 102 |
| COc1cc2c(=O)c(-c3ccc(O)cc3)coc2cc1O[C@@H]1O[C@H](CO)[C@@H](O)[C@H](O)[C@H]1O [Glycitin] | 97.1 |
